Compounds with a hit are over-represented: about 0.9% of the library has one in this group of screens.
gsp ag: qHTS for Agonist of gsp, the Etiologic Mutation Responsible for Fibrous Dysplasia/McCune-Albright Syndrome: qHTS. hit rate 0.13% among 340,000. Potency, µM (titrated, usually from 76.9 µM), for the others: at the top dose activation (cAMP increase), hits mostly activators. gsp mutant cells, cAMP HTRF, 30 min. AID 624287, 2012; active means well fitted activation curve with a large enough effect; inconclusive means small, poorly fitted or top-dose-only effect, or another doubt; inactive means no such curve, though single readings can be large or run the other way; cell line not stated here;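 further: phosphodiesterase inhibitor Ro 20-1724 added with compounds to block cAMP breakdown; potency means the concentration at half of the fitted maximal effect; nearly all actives have a fitted effect of over 60% in size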
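Cells stably selected in G418 were plated at 2000/well, grown 16-24 hr, then given compounds in DMSO with the PDE inhibitor […] (300 uM solution added) for 30 min at 37C; cAMP was read by HTRF.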
RXFP1 antag: qHTS Assay for Antagonists of the Relaxin Receptor RXFP1; hit rate 0.59% among 350,000; HEK293-RXFP1, relaxin-stimulated cAMP HTRF, 30 min; stronger effect = lower value; activity change, negative = inhibition, % at 57.5 µM;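 active means activity change of -60% or lower, but not beyond a set lower limit; inconclusive means change between -60% and -40%, or beyond the set limit; inactive means change above -40%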; further: on the % scale 0 is the no-effect control and ±100 the full control effect
Target sequence (Q9HBX9 whole entry, looked up): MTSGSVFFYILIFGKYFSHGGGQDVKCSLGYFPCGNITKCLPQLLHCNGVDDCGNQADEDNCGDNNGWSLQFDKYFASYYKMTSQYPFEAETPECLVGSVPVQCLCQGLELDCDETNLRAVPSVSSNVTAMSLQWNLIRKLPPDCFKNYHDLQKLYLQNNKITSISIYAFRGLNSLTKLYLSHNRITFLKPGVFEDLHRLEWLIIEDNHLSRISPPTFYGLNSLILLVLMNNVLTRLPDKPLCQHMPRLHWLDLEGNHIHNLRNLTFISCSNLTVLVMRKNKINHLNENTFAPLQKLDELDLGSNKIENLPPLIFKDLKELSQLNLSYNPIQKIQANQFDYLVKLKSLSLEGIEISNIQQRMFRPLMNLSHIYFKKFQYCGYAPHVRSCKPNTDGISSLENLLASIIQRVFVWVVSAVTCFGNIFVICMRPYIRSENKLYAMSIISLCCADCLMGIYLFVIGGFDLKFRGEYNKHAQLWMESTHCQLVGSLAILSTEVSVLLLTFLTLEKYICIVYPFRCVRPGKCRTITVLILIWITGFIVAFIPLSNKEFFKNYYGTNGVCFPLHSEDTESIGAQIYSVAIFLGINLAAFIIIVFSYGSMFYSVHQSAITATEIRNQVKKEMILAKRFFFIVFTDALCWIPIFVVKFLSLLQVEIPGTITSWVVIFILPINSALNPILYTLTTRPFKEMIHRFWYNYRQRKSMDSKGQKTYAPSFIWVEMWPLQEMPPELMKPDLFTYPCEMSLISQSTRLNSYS
gsp antag: qHTS for Antagonists of gsp, the Etiologic Mutation Responsible for Fibrous Dysplasia/McCune-Albright Syndrome: qHTS | gsp-mutant cells, cAMP HTRF, 30 min | hit rate 0.4% among 340,000 | Potency, µM (top dose mostly 76.9 µM), for the others: at the top dose activity change, negative = inhibition, hits mostly inhibitors; calls by dose curve; cell line not stated here;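 further: intracellular cAMP measured with PDE inhibitor Ro 20-1724 present during compound exposure; potency means the concentration at half of the fitted maximal effect; on the % scale 0 is the no-effect control and ±100 the full control effect; nearly all actives have a fitted effect of over 65% in size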
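HTRF cAMP measurement after 30 min RT detection following 30 min, 37C compound treatment alongside […] (added as 300 uM solution) in G418-selected cells seeded at 2000/well and grown 16–24 h.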
RXFP1 agonist: qHTS Assay for Agonists of the Relaxin Receptor RXFP1; Relaxin receptor 1 (Homo sapiens), Q9HBX9; HEK293T-RXFP1 cAMP TR-FRET, 30 min; response scale: percent of porcine relaxin response, buffer zero; Potency, µM (top dose mostly 57.5 µM), for inactives: top-dose activation, actives largely listed as activators; hit rate 0.3% among 370,000; AID 2676, 2010; active means well fitted activation curve with a large enough effect; inconclusive means small, poorly fitted or top-dose-only effect; further: potency means the concentration at half of the fitted maximal effect; on the % scale 0 is the no-effect control and ±100 the full control effect; nearly all actives have a fitted effect of over 60% in size
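HEK293T cells stably expressing RXFP1 were pretreated with the PDE4 inhibitor Ro 20174, exposed to compounds for 30 min at 37C, lysed, and cAMP was read by TR-FRET. Data normalized to buffer (basal) and 29 nM porcine relaxin (100%).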
* marks the source's active call; other numbers are inactive results; ? = inconclusive; · = no result shown; [ ] = remark or other dose.

SMILES	gsp ag	RXFP1 antag	gsp antag	RXFP1 agonist
Cc1cc(-c2ccc(S(=O)(=O)NCc3ccc(F)cc3)cc2)on1	-48%	0	0.79µM*	2%
CCOC(=O)c1c(NC(=S)NCCc2ccccc2)sc2c1CC(C(C)C)OC2 (configuration not stated)	29%	15	-6%	0%
Cc1cc(S(=O)(=O)N2CCN(c3ccccn3)CC2)ccc1F	?	-1	-11%	0%
O=C(O)c1c(-c2ccccc2)c2oc3ccccc3c2[nH]c1=O	40µM*	-5	5%	8%
O=C(NOCC1CC1)c1ccc(F)c(F)c1Nc1ccc(I)cc1Cl	·	-22	·	·
O=C(Nc1ccc2snnc2c1)Nc1cccc2ccccc12	14%	-4	50µM*	0%
COc1ccccc1CNC(=O)CCC1N=C2c3ccccc3N=C(SCc3ccc(C)cc3)N2C1=O (configuration not stated)	·	-1	·	25%
COC(=O)c1ccc(N2NC(=O)/C(=C/c3cc(OC)c(OC)c(OC)c3)C2=O)cc1	?	-16	13µM*	0%
C=C(C)Cn1c(-c2ccncc2)n[nH]c1=S	-19%[15.4 µM]	-67*	·	1%
Cc1ccc(C)c(SCC(=O)Nc2cccc(S(=O)(=O)N3CCOCC3)c2)c1	49%[15.4 µM]	-2	3%	2%
COc1ccc(CCNS(=O)(=O)c2cc3c4c(c2)C(C)C(=O)N4CCC3)cc1OC (configuration not stated)	-11%	-92*	-5%	-1%
Cc1cccc2sc(N(Cc3cccnc3)C(=O)CCS(=O)(=O)c3ccccc3)nc12	·	-5	·	0%
Cc1ccc(-c2ccc(=O)n(CCC(=O)NCCc3ccccc3)n2)cc1	·	·	·	3%
CCCCOC(=O)c1ccc(Nc2nc3ccc(C)cc3n3cnnc23)cc1	·	·	·	3%
Cc1cccc(C)c1OCc1cc(=O)n2c3c(sc2n1)CCCC3	·	·	·	4%
COc1ccc(CN(C)CC(O)COc2ccc(-c3ccccc3)cc2)cc1OC (configuration not stated)	13%	-66*	5%	-2%
Cc1nc2sc3c(=O)[nH]nnc3c2c(C)c1Br	?	-10	50µM*	-1%
O=C(CNC(=O)c1ccccc1Br)N/N=C\c1cc([N+](=O)[O-])cc(Br)c1O	0%	-67*	-5%	-4%
C=CCNCCOCCOc1ccc(Cl)cc1C(C)(C)C	?	-15	7%	0%
COc1ccc(N2CCN(C(=O)CCCCCn3c(=S)[nH]c4cc5c(cc4c3=O)OCO5)CC2)cc1	11%	?	3%	?
CCc1ccc(CN(Cc2ccco2)C(=O)c2ccc(OC)cc2)cc1	·	-63*	·	-3%
CCOC(=O)c1sc(=S)[nH]c1C	?	-8	8%	·
CCc1nn2c(=O)cc(COc3ccc(/C=C(\C#N)C(=O)Nc4ccc(F)cc4)cc3OC)nc2s1	·	·	·	-2%
CC(C)C[C@H](NC(=O)[C@H](Cc1ccccc1)NC(=O)c1cnccn1)B(O)O	·	9	·	·
O=C1c2cc(S(=O)(=O)NCCO)ccc2-c2ccc(S(=O)(=O)NCCO)cc21	0%[15.4 µM]	5	8%	4%
SMILES	gsp ag	RXFP1 antag	gsp antag	RXFP1 agonist
CCCCNC(=O)CCCCn1c(=S)[nH]c2c([nH]c3ccc(OC)cc32)c1=O	21%	-19	0%	3%
Cc1nc2sccn2c(=O)c1CCN1CCC(=C(c2ccc(F)cc2)c2ccc(F)cc2)CC1	·	-67*	?	4%
O=C(NC(=S)Nc1nc(-c2ccccc2)cs1)c1ccco1	-59%	-63*	-7%	2%
Cc1ccc(NC(=O)c2c(C)nn(-c3ccccc3)c2-n2cccc2)c(Cl)c1	·	·	·	0%
O=C(Nc1ccccc1N1CCOCC1)c1ccccc1NS(=O)(=O)c1ccc(F)cc1	5%[15.4 µM]	?	-8%	2%
OCCNC(=S)NCCc1ccccc1	-41%	1	15%	0%
COc1ccc(N2CC(NS(=O)(=O)c3cccs3)CC2=O)cc1OC (configuration not stated)	19%[15.4 µM]	-82*	5%	-1%
CCOc1cc(/C=C2\CCC/C(=C\c3cc(Cl)c(O)c(OCC)c3)C2=O)cc(Cl)c1O	5%	-69*	-25%	0%

Screening data as filed in PubChem.
